A short description of assay [1]: compound effects on lung adenocarcinoma cell viability – A549, calcein-AM fluorescence, 48 h, basal, profiling panel (AID 1162). Particulars: higher = more signal.
The nature of assay [2]: compound effects on differentiated 3T3-L1 adipocyte viability – cell-based, 3T3-L1 adipocytes, calcein-AM fluorescence, 48 h, basal, profiling panel (AID 1163). Particulars: 3T3-L1 adipocytes viability, higher = more signal.
The nature of assay [3]: compound effects on hepatocellular carcinoma cell viability – HepG2, calcein-AM fluorescence, 48 h, basal, profiling panel (AID 1164). Particulars: higher = more signal.
Assay [4] in a line: compound effects on multiple myeloma cell viability – MM1S, calcein-AM fluorescence, 48 h, basal, profiling panel (AID 1165). The conditions noted are these: higher = more signal.
Assay [5] can be described thus: calcein-AM signal in unstimulated myeloma cells – cell-based, calcein-AM fluorescence, 48 h, PK04 Diversity Set, profiling panel (AID 1166).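 Note: cells grown under basal conditions without added stimulus.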 Particulars: RPMI8226 myeloma viability, higher = more signal.
A short description of assay [6]: JC-1 mitochondrial signal, unstimulated HepG2 cells – cell-based, JC-1 fluorescence, 24 h, 100 nL compound, profiling panel (AID 1167). The conditions noted are these: HepG2 mitochondrial potential, higher = more signal.
Assay [7] can be described thus: JC-1 mitochondrial signal, unstimulated adipocytes – cell-based, JC-1 fluorescence, 3T3-L1 adipocytes, 24 h, 100 nL compound, profiling panel (AID 1168). Particulars: JC-1 mitochondrial fluorescence, higher = more signal, called active from +8 up or from −8 down.
A short description of assay [8]: JC-1 mitochondrial signal, unstimulated myeloma cells – cell-based, JC-1 fluorescence, RPMI8226, 24 h, 100 nL compound, profiling panel (AID 1169). The conditions noted are these: JC-1 mitochondrial potential fluorescence, higher = more signal.
Assay [9] can be described thus: JC-1 mitochondrial signal, unstimulated MM1S myeloma – cell-based, JC-1 fluorescence, 24 h, 100 nL compound, profiling panel (AID 1170). The conditions noted are these: MM1S mitochondrial potential, higher = more signal.
Assay [10] can be described thus: resazurin metabolic signal in A549 cells – cell-based, resazurin fluorescence, 24 h, PK04 Diversity Set, profiling panel (AID 1171). The conditions noted are these: A549 viability, higher = more signal, called active from +8 up or from −8 down. For orientation: Alamar Blue is a resazurin reagent that responds to reducing activity.

The source made the active and inactive calls.
Note: test concentration not given here.

As to `O=C1c2ccccc2[C@@]2(Cc3ccccc3N(CCN3CCOCC3)C2=O)[C@H](c2ccc(CO)cc2)N1Cc1ccccc1`, the z-score is 0.668 in [1]; -0.238 in assay [2]; 0.402 in assay [3]; 0.0855 in assay [4]; 0.66 in [5]; 0.761 in assay [6]. The z-score in assay [7] is 0.734 (inactive); in [8], -0.605; in assay [9], -0.253; in assay [10] it was -0.273 (inactive).

As to `O=C1OCCC=C[C@H]2OC34C=CCN(CCN5CCOCC5)C(=O)[C@H]3N(CCCCCCO)C(=O)[C@@H]4C12` (stereo not given in full), the z-score in [1] was 0.758; in assay [2], -3.63; in assay [3] it was 0.821; in [4], 1.32; in assay [5], 0.477; in assay [6], 1.07. In addition, the z-score in [7] was -0.347 (inactive); in assay [8] it was 0.0953; in [9], 0.341; in [10], 0.459 (inactive).

For the compound `O=C1OCCC/C=C\[C@H]2OC34C=CCN(c5ccc6ccccc6c5)C(=O)[C@H]3N(CCCCCCO)C(=O)[C@@H]4C12` (stereo not given in full), the z-score is 1.21 in [1]; 0.817 in [2]; 2 in assay [3]; 1.92 in assay [4]; 0.254 in [5]; 1.02 in assay [6]. Further, the z-score was 0.4 (inactive) in [7], -0.967 in [8], -0.257 in [9] and -0.0595 (inactive) in [10].

As for `NCCCCCNC(=O)[C@@H]1C[C@@H]2C(=O)N[C@@H](Cc3ccccc3)C(=O)N2[C@@H]1c1cccc(OCCO)c1`, the z-score was -0.349 in [1]; 0.512 in assay [2]; -0.442 in assay [3]; 0.143 in assay [4]; -0.371 in assay [5]; -1.04 in assay [6]. The z-score in assay [7] was -0.684 (inactive); in assay [8], -0.0752; in assay [9], 0.894; in assay [10], -0.403 (inactive).

For the compound `CN1C2C=C(CCCO)C(C3C(=O)N(C(N)=O)C(=O)C32)C1c1ccc(CN2CCCC2)cc1` (stereo not given), the z-score was -0.814 in [1]; -0.543 in [2]; -0.357 in assay [3]; 0.432 in [4]; -1.22 in [5]; -0.208 in assay [6]. Besides, the z-score was -0.655 (inactive) in assay [7], 0.234 in assay [8], -0.137 in [9] and 0.0528 (inactive) in assay [10].

On to `CCCCN1CC=CC23O[C@@H]4C=CCOC(=O)[C@@H]4[C@H]2C(=O)N(CCCCCO)[C@@H]3C1=O` (stereo not given in full), for which the z-score is -0.503 in [1]; -0.122 in [2]; -0.781 in [3]; 0.276 in assay [4]; 0.778 in assay [5]; -0.235 in [6]. Further, the z-score is 0.17 (inactive) in assay [7], -0.0189 in [8], -0.0548 in assay [9] and -0.508 (inactive) in assay [10].

As to `CC(C)C(=C=CC[C@@H](O)c1ccccc1OCCO)CCO`, the z-score in assay [1] is 0.855; in assay [2], -1.23; in assay [3], -0.902; in assay [4] it was -0.314; in [5] it was 0.168; in [6], -1.03. The z-score in [7] was 0.235 (inactive); in assay [8] it was 0.719; in assay [9] it was -0.0293; in assay [10], 0.215 (inactive).

On to `CS(=O)(=O)CCOC(=O)C1=CC(CCCO)=CC(c2ccc(CN3CCCC3)cc2)N(Cc2cc3c(cc2Br)OCO3)C=C1C(=O)OCCS(C)(=O)=O` (stereo not given), for which the z-score in assay [1] was 1.94; in [2] it was -0.0958; in assay [3], -0.0078; in [4] it was -0.315; in [5], 0.0614; in assay [6] it was 3.02. Besides, the z-score in assay [7] is 0.771 (inactive); in assay [8] it was 0.00988; in assay [9], 1.29; in assay [10], 0.778 (inactive).

As to `O=C1OCC=C[C@H]2OC34C=CCN(c5ccc6ccccc6c5)C(=O)[C@H]3N(CCCCCCO)C(=O)[C@@H]4[C@@H]12` (stereo not given in full), the z-score in assay [1] was 0.429; in [2], -0.358; in [3] it was 0.878; in assay [4] it was 1.38; in [5] it was -0.0053; in assay [6], 0.631. In addition, the z-score in assay [7] was 0.613 (inactive); in assay [8], -0.979; in assay [9] it was 0.469; in [10] it was 0.61 (inactive).

In the case of `C#CCNC(=O)[C@H](Cc1ccccc1)NC(=O)CCC(=O)O`, the z-score was -0.281 in [1]; -0.405 in assay [2]; 0.0694 in assay [3]; 0.527 in [4]; 0.0189 in [5]; -0.821 in assay [6]. Moreover, the z-score in [7] is -0.536 (inactive); in assay [8], 0.539; in [9], -0.97; in assay [10], -0.119 (inactive).

Turning to `O=C1O[C@H](c2ccccc2)[C@H](c2ccccc2)N2[C@H]1[C@@H](C(=O)N1CCN(c3ncccn3)CC1)[C@]1(C(=O)Nc3ccc(C#CC4=CCCCC4)cc31)[C@H]2c1ccc(O)cc1`, the z-score was 0.645 in assay [1]; 0.301 in [2]; 0.469 in assay [3]; -0.36 in assay [4]; -1.91 in assay [5]; -1.49 in assay [6]. Further, the z-score in [7] was 1.44 (inactive); in assay [8], -0.745; in [9] it was -0.75; in assay [10], -0.526 (inactive).

Consider `COCCCNC(=O)[C@@]1(Cc2ccccc2N=[N+]=[N-])N=C(c2ccc(OCCCO)cc2)O[C@H]1c1ccccc1N=[N+]=[N-]`, for which the z-score in [1] is -1.84; in assay [2], 0.954; in [3] it was -1.37; in assay [4], -1.88; in assay [5] it was -3.69; in assay [6] it was 1.77. For the same compound, the z-score in assay [7] was 0.221 (inactive); in [8] it was -1.22; in assay [9], -2.03; in [10], -1.76 (inactive).

For `CCOc1cc(C(O)C2C=CC3C(=O)N(c4ccccc4)C(=O)C3N2Nc2ccccc2)ccc1O` (stereo not given), the z-score is -0.0398 in assay [1]; -1.24 in assay [2]; 0.992 in assay [3]; -3.04 in [4]; 0.461 in assay [5]; -1.32 in assay [6]. Also, the z-score was -2.33 (inactive) in assay [7], 0.279 in assay [8], -0.817 in [9] and 0.314 (inactive) in assay [10].

As for `C=CCOC(=O)[C@@H]1[C@H]2C(=O)O[C@H](c3ccccc3)[C@H](c3ccccc3)N2[C@H](c2ccc(OCCOC(=O)[C@@H]3C[C@@H]4C(=O)N[C@@H](CCCC[N+](C)(C)C)C(=O)N4[C@@H]3c3cccc(OCCO)c3)cc2)[C@@]12C(=O)Nc1ccc(I)cc12`, the z-score in assay [1] was -0.477; in [2], 0.788; in [3] it was -0.776; in assay [4] it was -2.78; in assay [5] it was -2.03; in [6] it was -0.605. Besides, the z-score in assay [7] is 0.902 (inactive); in assay [8], -0.637; in assay [9] it was -1.22; in assay [10], 0.504 (inactive).

Regarding `CC1CC/C=C\[C@H]2OC34C=CCN(C(C)(C)C)C(=O)[C@H]3N(CCCCCCO)C(=O)[C@@H]4C2C(=O)O1` (stereo not given in full), the z-score is 0.406 in [1]; 0.305 in assay [2]; 1.08 in assay [3]; 0.742 in assay [4]; 0.298 in [5]; 0.436 in [6]. In addition, the z-score was 1.11 (inactive) in assay [7], 0.563 in assay [8], -0.166 in [9] and -0.43 (inactive) in assay [10].

Source of the values: PubChem BioAssay.
